From PubChem BioAssay (NCI)
The panel holds about 79,000 compounds, 15% with a hit somewhere; the sample as a whole holds those more often. Calls of active or inactive are those of the source. Rule as the data show it: active = growth inhibition above about 70%; inactive = the rest.

Legend:
[1] = NCI Yeast Anticancer Drug Screen. Data for the rad52 strain (AID 147);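 also: 0% = growth of vehicle-treated control cultures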; conditions: S. cerevisiae rad52 mutant growth inhibition, stronger effect = higher value
In short: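 Screen used a yeast mutant impaired in DNA repair. After compound exposure, growth was measured. Values reflect inhibition compared with vehicle-treated cells.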

[2] = NCI Yeast Anticancer Drug Screen. Data for the wt1 strain (AID 149);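 also: 0% = growth of vehicle-treated wt1 cultures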; conditions: S. cerevisiae wt1 strain (SPY 50644) growth inhibition, stronger effect = higher value
In short: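 wt1 yeast, compound-treated; % growth inhibition vs vehicle control.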

[3] = NCI Yeast Anticancer Drug Screen. Data for the rad50EPP+ strain (AID 151);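 also: 0% = growth of vehicle-treated control cultures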; conditions: S. cerevisiae rad50 mutant strain, stronger effect = higher value
In short: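 Exposing the rad50EPP+ strain to each compound, growth was compared with vehicle-only cultures to give inhibition.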

[4] = NCI Yeast Anticancer Drug Screen. Data for the mgt1 strain (AID 153); conditions: S. cerevisiae mgt1 mutant growth inhibition, stronger effect = higher value
In short: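 Genetically defined yeast (mgt1) treated with compound; inhibition of growth expressed against vehicle-treated controls.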

[5] = NCI Yeast Anticancer Drug Screen. Data for the mec2-1 strain (AID 157); conditions: S. cerevisiae mec2-1 strain, stronger effect = higher value
In short: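 Readout is yeast growth inhibition, normalised to vehicle-treated controls, in the mec2-1 strain exposed to compound.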

[6] = NCI Yeast Anticancer Drug Screen. Data for the rad14 strain (AID 159);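 also: 0% = growth of vehicle-treated control cultures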; conditions: S. cerevisiae rad14 strain growth inhibition, stronger effect = higher value
In short: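 Test compounds were applied to a repair-deficient yeast strain. Its growth was then compared with that of cultures given vehicle alone, and inhibition was expressed relative to those controls.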

[7] = NCI Yeast Anticancer Drug Screen. Data for the sgs1 mgt1 strain (AID 161);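 also: 0% = growth of cultures given vehicle only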; conditions: S. cerevisiae sgs1 mgt1 strain, stronger effect = higher value
In short: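 Compounds are added to genetically altered yeast, and growth is compared with cultures given vehicle alone to give percent inhibition.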

[8] = NCI Yeast Anticancer Drug Screen. Data for the cln2 rad14 strain (AID 165);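 also: 0% = growth equal to vehicle treated cultures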; conditions: S. cerevisiae cln2 rad14 strain, stronger effect = higher value
In short: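 Relative to vehicle controls, growth inhibition of compound-treated cln2 rad14 yeast was recorded.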

[9] = NCI Yeast Anticancer Drug Screen. Data for the bub3 strain (AID 167); conditions: S. cerevisiae bub3 mutant strain, stronger effect = higher value
In short: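 Yeast carrying a defined mutation is treated with each compound, and growth is compared with that of vehicle-exposed cells to give inhibition.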

[10] = NCI Yeast Anticancer Drug Screen. Data for the wt2 strain (AID 169);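 also: 0% = growth of vehicle-treated yeast cultures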; conditions: S. cerevisiae wt2 strain growth inhibition, stronger effect = higher value
In short: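 Values express reduction in yeast growth under compound treatment, referenced to vehicle-treated cells.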

[11] = NCI Yeast Anticancer Drug Screen. Data for the mlh1 strain (AID 171);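 also: 0% = growth of vehicle-treated control cultures of the same strain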; conditions: S. cerevisiae mlh1 strain growth inhibition, stronger effect = higher value
In short: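 Steps: expose the defined-mutant yeast strain to compound; expose a parallel culture to vehicle; measure growth; express compound effect as inhibition relative to the vehicle culture.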

[12] = NCI Yeast Anticancer Drug Screen. Data for the sgs1 strain (AID 173);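 also: 0% = growth of vehicle-only control cultures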; conditions: S. cerevisiae sgs1 mutant, stronger effect = higher value
In short: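 Treat defined-mutant yeast with compound; measure growth; calculate inhibition relative to vehicle-treated cells.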

[13] = NCI Yeast Anticancer Drug Screen. Data for the mlh1 rad18 strain (AID 175); conditions: S. cerevisiae mlh1 rad18 strain growth inhibition, stronger effect = higher value
In short: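 Test agents were incubated with a yeast strain of defined genotype (DNA damage repair defect). Inhibition of growth was derived by comparison with vehicle-exposed cultures.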

[14] = NCI Yeast Anticancer Drug Screen. Data for the rad18 strain (AID 177); conditions: S. cerevisiae rad18 mutant growth inhibition, stronger effect = higher value
In short: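 A genetically defined yeast mutant impaired in DNA damage repair was treated with test compounds, then its growth was measured against cultures receiving vehicle alone.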

[15] = NCI Yeast Anticancer Drug Screen. Data for the rad50 strain (AID 155);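 also: 0% = growth of vehicle-only cultures of the same strain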; conditions: S. cerevisiae rad50 strain growth inhibition, stronger effect = higher value
In short: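 Genetically altered yeast (DNA repair pathway); compound treatment; growth inhibition vs vehicle ctrl.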

[16] = NCI Yeast Anticancer Drug Screen. Data for the CLN2oe strain (AID 163);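 also: 0% = growth of vehicle-only control cultures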; conditions: S. cerevisiae CLN2oe strain, stronger effect = higher value
In short: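 Values reflect how much compound exposure reduced yeast growth, referenced to vehicle-exposed cells. Assay organism is a strain with a defined genetic change affecting cell-cycle control.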

[17] = at 5.0 µM (retest, dose inferred, filed as 0.5)
[18] = at 50.0 µM (retest, dose inferred, filed as 5.0)

Measured: growth inhibition

COc1cc2cc3c4cc(OC)c(OC)cc4cc[n+]3c(C)c2cc1OC
active: [5]; [17] 73% | [5]; [18] 83% | [9]; at 50.0 µM 79.8% | [13]; [18] 80%
inactive: [1]; at 1.2 µM -21% | [1]; at 3.7 µM -21% | [1]; at 11.0 µM -16% | [1]; at 33.0 µM -20% | [1]; at 100.0 µM -13% | [2]; at 1.2 µM -33% | [2]; at 3.7 µM -31% | [2]; at 11.0 µM -32% | [2]; at 33.0 µM -37% | [2]; at 100.0 µM -31% | [3]; at 1.2 µM -18% | [3]; at 3.7 µM -17% | [3]; at 11.0 µM -21% | [3]; at 33.0 µM -20% | [3]; at 100.0 µM -26% | [4]; at 1.2 µM -21% | [4]; at 3.7 µM -29% | [4]; at 11.0 µM -38% | [4]; at 33.0 µM -34% | [4]; at 100.0 µM -31% | [5]; at 1.2 µM -13% | [5]; at 3.7 µM -11% | [5]; at 11.0 µM -7% | [5]; at 33.0 µM -16% | [5]; at 50.0 µM 6.05% | [5]; at 100.0 µM -5% | [6]; at 1.2 µM -27% | [6]; at 3.7 µM -22% | [6]; at 11.0 µM -31% | [6]; at 33.0 µM -26% | [6]; at 100.0 µM -27% | [7]; [17] -28% | [7]; [18] -6% | [7]; at 50.0 µM 36.6% | [8]; [17] 61% | [8]; [18] 26% | [8]; at 50.0 µM 15.2% | [9]; at 1.2 µM 0% | [9]; at 3.7 µM 12% | [9]; [17] 5% | [9]; at 11.0 µM 13% | [9]; at 33.0 µM 6% | [9]; [18] 19% | [9]; at 100.0 µM 9% | [10]; at 1.2 µM -30% | [10]; at 3.7 µM -28% | [10]; at 11.0 µM -35% | [10]; at 33.0 µM -31% | [10]; at 100.0 µM -22% | [11]; at 1.2 µM -34% | [11]; at 3.7 µM -28% | [11]; at 11.0 µM -35% | [11]; at 33.0 µM -39% | [11]; at 100.0 µM -49% | [12]; at 1.2 µM -19% | [12]; at 3.7 µM -17% | [12]; at 11.0 µM -28% | [12]; at 33.0 µM -27% | [12]; at 100.0 µM -11% | [13]; [17] 55% | [13]; at 50.0 µM -76.2% | [14]; at 1.2 µM -23% | [14]; at 3.7 µM -27% | [14]; at 11.0 µM -23% | [14]; at 33.0 µM -22% | [14]; at 100.0 µM -22%

CCCCc1ccc(-n2c(C)c(COC(=O)NC)c(COC(=O)NC)c2C)cc1
inactive: [1]; at 1.2 µM -40% | [1]; at 3.7 µM -10% | [1]; at 11.0 µM 5% | [2]; at 1.2 µM -48% | [2]; at 3.7 µM -44% | [2]; at 11.0 µM -13% | [3]; at 1.2 µM -18% | [3]; at 3.7 µM -13% | [3]; at 11.0 µM -6% | [4]; at 1.2 µM -43% | [4]; at 3.7 µM -41% | [4]; at 11.0 µM 19% | [15]; at 1.2 µM -36% | [15]; at 3.7 µM -30% | [15]; [17] 19% | [15]; at 11.0 µM 31% | [5]; at 1.2 µM -28% | [5]; at 3.7 µM -21% | [5]; [17] 14% | [5]; at 11.0 µM 24% | [7]; [17] 26% | [7]; [18] 57% | [16]; at 1.2 µM -23% | [16]; at 3.7 µM -1% | [16]; at 11.0 µM 5% | [8]; [17] 21% | [8]; [18] -28% | [9]; at 1.2 µM -36% | [9]; at 3.7 µM -39% | [9]; [17] 11% | [9]; at 11.0 µM 56% | [9]; [18] 4% | [10]; at 1.2 µM -24% | [10]; at 3.7 µM -10% | [10]; at 11.0 µM 5% | [11]; at 1.2 µM -39% | [11]; at 3.7 µM -18% | [12]; at 1.2 µM -3% | [12]; at 3.7 µM -2% | [12]; at 11.0 µM 47% | [13]; [17] 18% | [14]; at 1.2 µM -27% | [14]; at 3.7 µM -1% | [14]; at 11.0 µM 59%
active: [1]; at 33.0 µM 98% | [1]; at 100.0 µM 93% | [2]; at 33.0 µM 99% | [2]; at 100.0 µM 91% | [3]; at 33.0 µM 90% | [3]; at 100.0 µM 92% | [4]; at 33.0 µM 99% | [4]; at 100.0 µM 94% | [15]; at 33.0 µM 93% | [15]; [18] 95% | [15]; at 50.0 µM 90.6% | [15]; at 100.0 µM 90% | [5]; at 33.0 µM 99% | [5]; [18] 98% | [5]; at 50.0 µM 92.6% | [5]; at 100.0 µM 93% | [7]; at 50.0 µM 88.5% | [16]; at 33.0 µM 97% | [16]; at 100.0 µM 94% | [8]; at 50.0 µM 81.5% | [9]; at 33.0 µM 99% | [9]; at 50.0 µM 85.5% | [9]; at 100.0 µM 88% | [10]; at 33.0 µM 98% | [10]; at 100.0 µM 94% | [11]; at 11.0 µM 83% | [11]; at 33.0 µM 97% | [11]; at 100.0 µM 87% | [12]; at 33.0 µM 98% | [12]; at 100.0 µM 91% | [13]; [18] 98% | [13]; at 50.0 µM 91.2% | [14]; at 33.0 µM 95% | [14]; at 100.0 µM 77%

S=c1[nH]c2cc3ccccc3cc2[nH]1
active: [15]; [18] 86% | [15]; at 50.0 µM 71.2%
inactive: [1]; at 1.2 µM -42% | [1]; at 3.7 µM -46% | [1]; at 11.0 µM -37% | [1]; at 33.0 µM -31% | [1]; at 100.0 µM -19% | [2]; at 1.2 µM -24% | [2]; at 3.7 µM -6% | [2]; at 11.0 µM 6% | [2]; at 33.0 µM 3% | [2]; at 100.0 µM 2% | [3]; at 1.2 µM -12% | [3]; at 3.7 µM 3% | [3]; at 11.0 µM -4% | [3]; at 33.0 µM 14% | [3]; at 100.0 µM 38% | [4]; at 1.2 µM -36% | [4]; at 3.7 µM -7% | [4]; at 11.0 µM -15% | [4]; at 33.0 µM 6% | [4]; at 100.0 µM 16% | [15]; at 1.2 µM -25% | [15]; at 3.7 µM -25% | [15]; [17] 5% | [15]; at 11.0 µM -11% | [15]; at 33.0 µM 3% | [15]; at 100.0 µM 17% | [5]; at 1.2 µM -25% | [5]; at 3.7 µM -13%
